Source: PubChem BioAssay (NCATS)
Records with an inconclusive call do not appear. Calls of active or inactive are those of the source. Calls follow the shape of the dose curve; as a rule, active = well fitted curve in the direction sought with a large enough effect; inconclusive = small, poorly fitted or top-dose-only effect, or another doubt; inactive = no such curve, though single readings can be large; an effect the other way counts as inactive or inconclusive.

Key:
NIH3T3 = assay: qHTS assay to identify novel small-molecules to repurpose for Merkel cell carcinoma treatment (AID 1296009); conditions: MCC and control cell lines, CellTiter-Glo viability, 72 h; at 44.8 µM (top of the series) unless noted; also: nearly all actives have a fitted effect of over 60% in size
Procedure, shortened: (§1)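 Luminescence from CellTiter-Glo, read 10 min after addition at room temperature, reported viability following a 72 hr, 37 degree celsius treatment with NPC or MIPE compounds in titration; values normalized to plate controls.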

C33A = assay: Primary qHTS to identify gynecologic anti-cancer compounds using libraries of approved drugs and bioactive compounds (AID 1345084); conditions: Gynecologic cancer cell panel viability, ATPlite luminescence, 48 h; series mostly up to 57.5 µM; also: nearly all actives have a fitted effect of over 55% in size
Procedure, shortened: (§2)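 ATP-based viability (ATPlite), 1,000 cells/well, 16 h pre-incubation, 48 h compound at 37 C, 5% CO2, 15 min RT before read.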

CAOV3 = assay: as above; conditions: Gynecologic cancer cell panel viability, ATPlite luminescence, 48 h; series mostly up to 57.5 µM
Procedure, shortened: as §2

CASKI = assay: as above; conditions: Gynecologic cancer cell panel viability, ATPlite luminescence, 48 h; series mostly up to 57.5 µM
Procedure, shortened: as §2

Es-2 = assay: as above; conditions: Gynecologic cancer cell panel viability, ATPlite luminescence, 48 h; series mostly up to 57.5 µM
Procedure, shortened: as §2

HeLa = assay: as above; conditions: Gynecologic cancer cell panel viability, ATPlite luminescence, 48 h; series mostly up to 57.5 µM
Procedure, shortened: as §2

Hek293T = assay: as above; conditions: Gynecologic cancer cell panel viability, ATPlite luminescence, 48 h, control line for the selectivity index; series mostly up to 57.5 µM
Procedure, shortened: as §2

JEG-3 = assay: as above; conditions: Gynecologic cancer cell panel viability, ATPlite luminescence, 48 h; series mostly up to 57.5 µM
Procedure, shortened: as §2

OV90 = assay: as above; conditions: Gynecologic cancer cell panel viability, ATPlite luminescence, 48 h; series mostly up to 57.5 µM
Procedure, shortened: as §2

PA-1 = assay: as above; conditions: Gynecologic cancer cell panel viability, ATPlite luminescence, 48 h; series mostly up to 57.5 µM
Procedure, shortened: as §2

SKOV3 = assay: as above; conditions: Gynecologic cancer cell panel viability, ATPlite luminescence, 48 h; series mostly up to 57.5 µM
Procedure, shortened: as §2

Tov-21-G = assay: as above; conditions: Gynecologic cancer cell panel viability, ATPlite luminescence, 48 h; series mostly up to 57.5 µM
Procedure, shortened: as §2

Tov112D = assay: as above; conditions: Gynecologic cancer cell panel viability, ATPlite luminescence, 48 h; series mostly up to 57.5 µM
Procedure, shortened: as §2

MCC-26 = assay: qHTS assay to identify novel small-molecules to repurpose for Merkel cell carcinoma treatment (AID 1296009); conditions: MCC and control cell lines, CellTiter-Glo viability, 72 h; series mostly up to 46 µM; also: nearly all actives have a fitted effect of over 60% in size
Procedure, shortened: as §1

MKL-1 = assay: as above; conditions: MCC and control cell lines, CellTiter-Glo viability, 72 h; series mostly up to 46 µM
Procedure, shortened: as §1

MKL-2 = assay: as above; conditions: MCC and control cell lines, CellTiter-Glo viability, 72 h; series mostly up to 46 µM
Procedure, shortened: as §1

UISO = assay: as above; conditions: MCC and control cell lines, CellTiter-Glo viability, 72 h; series mostly up to 46 µM
Procedure, shortened: as §1

WaGa = assay: as above; conditions: MCC and control cell lines, CellTiter-Glo viability, 72 h; series mostly up to 46 µM
Procedure, shortened: as §1

[1] = Drug repurposing screens with cells derived from glioblastoma tumor samples (AID 1345199); conditions: GBM patient neurospheres viability, ATP luminescence, 48 h; also: nearly all actives have a fitted effect of over 40% in size
Procedure, shortened: (§3)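 Primary testing used CD133+ neurospheres from four GBM patients, seven concentrations, 48 h exposure and ATP-based viability; confirmation added three slower-growing patient lines.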

astro = assay: as above; conditions: viability, ATP luminescence, 48 h; series mostly up to 45.9 µM
Procedure, shortened: as §3
% is scaled to controls: 0 for no effect and ±100 for the full control effect.

COC1=CC(=O)C[C@@H](C)[C@]12Oc1cc(OC)cc(OC)c1C2=O
inactive: outcome (NIH3T3) | Potency (C33A) | Potency (CAOV3) | Potency (CASKI) | Potency (Es-2) | Potency (HeLa) | Potency (Hek293T) | Potency (JEG-3) | Potency (OV90) | Potency (PA-1) | Potency (SKOV3) | Potency (Tov-21-G) | Potency (Tov112D)

C=C(C)C(=O)O[C@H]1C[C@@](C)(OC(C)=O)[C@@]2(O)CC[C@@](C)(O)[C@H](OC(C)=O)[C@@]23OC(=O)C(COC)=C13
inactive: outcome (NIH3T3) inactive [at 17.4 µM] | Potency (C33A) | Potency (CAOV3) | Potency (CASKI) | Potency (Es-2) | Potency (HeLa) | Potency (Hek293T) | Potency (JEG-3) | Potency (OV90) | Potency (PA-1) | Potency (SKOV3) | Potency (Tov-21-G) | Potency (Tov112D)

C=CC(C)(C)C1(CC2NC(=O)C3CCCN3C2=O)C(=O)Nc2cc3c(cc21)C=CC(C)(C)O3 (centres undefined)
inactive: outcome (NIH3T3) inactive [at 17.4 µM] | Potency (C33A) | Potency (CAOV3) | Potency (CASKI) | Potency (Es-2) | Potency (HeLa) | Potency (Hek293T) | Potency (JEG-3) | Potency (OV90) | Potency (PA-1) | Potency (SKOV3) | Potency (Tov-21-G) | Potency (Tov112D)

Nc1nonc1C(=Nc1ccc(F)c(Cl)c1)NO
inactive: outcome (NIH3T3) | Potency (C33A) | Potency (CAOV3) | Potency (CASKI) | Potency (Es-2) | Potency (HeLa) | Potency (Hek293T) | Potency (JEG-3) | Potency (OV90) | Potency (PA-1) | Potency (SKOV3) | Potency (Tov-21-G) | Potency (Tov112D)

COc1ccc(C(O[C@@H]2O[C@H](CO)[C@@H](O)[C@H](O)[C@H]2O)C(CO)Oc2ccc(/C=C/CO)cc2OC)cc1O (some centres undefined)
inactive: outcome (NIH3T3) inactive [at 17.4 µM] | Potency (C33A) | Potency (CAOV3) | Potency (CASKI) | Potency (Es-2) | Potency (HeLa) | Potency (Hek293T) | Potency (JEG-3) | Potency (OV90) | Potency (PA-1) | Potency (SKOV3) | Potency (Tov-21-G) | Potency (Tov112D)

COC(=O)C12C(=O)C(C)=C(O)C1(C)C(C)=CC1C34CCC(OC3=O)C(C)(C)C4CCC12C (centres undefined)
inactive: outcome (NIH3T3) inactive [at 17.4 µM] | Potency (C33A) | Potency (CAOV3) | Potency (CASKI) | Potency (Es-2) | Potency (HeLa) | Potency (Hek293T) | Potency (JEG-3) | Potency (OV90) | Potency (PA-1) | Potency (SKOV3) | Potency (Tov-21-G) | Potency (Tov112D)

CC(C)(O)c1ccc2c(c1)C(O)CC1C(C)(C(=O)O)CCCC21C (centres undefined)
inactive: outcome (NIH3T3) | Potency (C33A) | Potency (CAOV3) | Potency (CASKI) | Potency (Es-2) | Potency (HeLa) | Potency (Hek293T) | Potency (JEG-3) | Potency (OV90) | Potency (PA-1) | Potency (SKOV3) | Potency (Tov-21-G) | Potency (Tov112D)

CO[C@@H](Cc1ccc(OCCc2nc(-c3ccccc3)oc2C)c2ccsc12)C(=O)O
inactive: outcome (NIH3T3) | Potency (C33A) | Potency (CAOV3) | Potency (CASKI) | Potency (Es-2) | Potency (HeLa) | Potency (Hek293T) | Potency (JEG-3) | Potency (OV90) | Potency (PA-1) | Potency (SKOV3) | Potency (Tov-21-G) | Potency (Tov112D)

CN1Cc2c(N)cccc2C(c2ccccc2)C1 (centres undefined)
inactive: outcome (MCC-26) | outcome (MKL-1) | outcome (MKL-2) | outcome (NIH3T3) | outcome (UISO) | outcome (WaGa) | Potency (C33A) | Potency (CAOV3) | Potency (CASKI) | Potency (Es-2) | Potency (HeLa) | Potency (Hek293T) | Potency (JEG-3) | Potency (OV90) | Potency (PA-1) | Potency (SKOV3) | Potency (Tov-21-G) | Potency (Tov112D) | activity, negative = cell killing ([1]; at 45.9 µM (top of the series), tumour line B) -10.9% | activity, negative = cell killing ([1]; at 45.9 µM (top of the series), tumour line D) -22.4% | activity, negative = cell killing ([1]; at 46 µM (top of the series), tumour line A) -25.6% | activity, negative = cell killing ([1]; at 46.1 µM (top of the series), tumour line C) -16.4% | Potency (astro)

CC(=O)O[C@H]1CC[C@@]2(CI)C(=CC[C@@H]3[C@@H]2CC[C@]2(C)[C@@H]([C@H](C)CCCC(C)C)CC[C@@H]32)C1
inactive: outcome (NIH3T3) inactive [at 9.27 µM] | activity change, negative = cytotoxicity (C33A) 15% [at 11.6 µM] | activity change, negative = cytotoxicity (CAOV3) 9.25% [at 11.6 µM] | activity change, negative = cytotoxicity (CASKI) -2.47% [at 11.6 µM] | activity change, negative = cytotoxicity (Es-2) -1.33% [at 11.6 µM] | activity change, negative = cytotoxicity (HeLa) 10.9% [at 11.6 µM] | activity change, negative = cytotoxicity (Hek293T) 4.14% [at 11.6 µM] | activity change, negative = cytotoxicity (JEG-3) -2.55% [at 11.6 µM] | activity change, negative = cytotoxicity (OV90) -2.38% [at 11.6 µM] | activity change, negative = cytotoxicity (PA-1) 22.4% [at 11.6 µM] | activity change, negative = cytotoxicity (SKOV3) 5.27% [at 11.6 µM] | activity change, negative = cytotoxicity (Tov-21-G) 10.3% [at 11.6 µM] | activity change, negative = cytotoxicity (Tov112D) 11.8% [at 11.6 µM]

COC(=O)C1(Cc2ccc(O)cc2)OC(=O)C(OC)=C1c1ccc(O)cc1 (centres undefined)
inactive: outcome (NIH3T3) | Potency (C33A) | Potency (CAOV3) | Potency (CASKI) | Potency (Es-2) | Potency (HeLa) | Potency (Hek293T) | Potency (JEG-3) | Potency (OV90) | Potency (PA-1) | Potency (SKOV3) | Potency (Tov-21-G) | Potency (Tov112D)

C=C1CC[C@H]2[C@@H](/C=C(\C)C(=O)[C@@]3(OC(C)=O)C[C@H](C)[C@H](OC(C)=O)[C@@H]3[C@H]1OC(C)=O)C2(C)C
inactive: outcome (NIH3T3) inactive [at 17.4 µM] | Potency (C33A) | Potency (CAOV3) | Potency (CASKI) | Potency (Es-2) | Potency (HeLa) | Potency (Hek293T) | Potency (JEG-3) | Potency (OV90) | Potency (PA-1) | Potency (SKOV3) | Potency (Tov-21-G) | Potency (Tov112D)

C[C@@H]1CC[C@]2(C(=O)O)CC[C@]3(C(=O)O)C(=CCC4[C@@]5(C)CC[C@H](O[C@@H]6O[C@@H](C)[C@H](O[C@@H]7O[C@H](CO)[C@@H](O)[C@H](O)[C@H]7O)[C@@H](O)[C@H]6O)C(C)(C)C5CC[C@]43C)C2[C@H]1C (some centres undefined)
inactive: outcome (NIH3T3) inactive [at 17.4 µM] | Potency (C33A) | Potency (CAOV3) | Potency (CASKI) | Potency (Es-2) | Potency (HeLa) | Potency (Hek293T) | Potency (JEG-3) | Potency (OV90) | Potency (PA-1) | Potency (SKOV3) | Potency (Tov-21-G) | Potency (Tov112D)
